Experimental data: PubChem BioAssay
Several values for one entry are separate records, joined by “and”; a condition that tells them apart may be missing. Equal values may be shown once.

Experiments:
[1] = system: Botulinum neurotoxin type F light chain protease (Clostridium botulinum); test: Botulinum neurotoxin type F light chain protease inhibition, multiplex microsphere flow cytometry, validation set (AID 588459); settings: multiplex microsphere protease substrate cleavage assay, at 10 µM, active compounds read high
[2] = molecular target: Botulinum neurotoxin type A (Clostridium botulinum) (UniProt P0DPI0); test: BoNT/A light chain protease inhibitors, biochemical, multiplex microsphere flow cytometry, validation set (AID 588460); settings: at 10 µM, active compounds read high
[3] = molecular target: Lethal factor (Bacillus anthracis) (UniProt P15917); test: Lethal factor protease inhibitors, Bacillus anthracis, multiplex microsphere cleavage assay, validation set (AID 588461); settings: flow cytometry, at 10 µM, active compounds read high

Measured: inhibition

CCOC(=O)C1=C2c3ccc4ccccc4c3CC(C)(C)N2C(=O)C1=O
inactive: [1] 2.7% | [2] 1.7% | [3] -4.6%

O=Cc1ccc(OC(=O)c2cccnc2)cc1
inactive: [1] 0.2% | [2] -0.7% | [3] -3.8%

COc1ccccc1C1(CC(=O)N2CCCCC2)CCOC(C(C)C)C1 (stereo unspecified)
inactive: [1] 1.1% | [2] -0.2% | [3] -3.3%

COc1cccc(OC)c1C(=O)NCCSC1CCCCC1
inactive: [1] 1.4% | [2] 0% | [3] 5.6%

C=CCc1ccccc1OCC(O)CNC(C)C (stereo unspecified)
inactive: [1] -1% | [2] 0.4% | [3] -6.5%

Cc1ccc2c(ccc(=S)n2C)c1
inactive: [1] 1.7% | [2] 0.8% | [3] 7.4%

CC(C)(C)NCC(O)COc1cccc2c1C[C@H](O)[C@H](O)C2 (stereo partly specified)
inactive: [1] -2.3% | [2] 0.4% | [3] 1.6%

C[C@H]1O[C@@H](O[C@H]2[C@@H](O)C[C@H](O[C@H]3[C@@H](O)C[C@H](O[C@H]4CC[C@@]5(C)[C@H](CC[C@@H]6[C@@H]5C[C@@H](O)[C@]5(C)[C@@H](C7=CC(=O)OC7)CC[C@]65O)C4)O[C@@H]3C)O[C@@H]2C)C[C@H](O)[C@@H]1O
inactive: [1] 2.7% | [2] -0.7% | [3] -2.8%

O=C(CNC(=O)OCc1ccccc1)Oc1cc2oc(=O)cc(-c3ccccc3)c2cc1Cl
inactive: [1] 2.7% | [2] 0.9% | [3] 11.5%

CCOCc1cc(C)[nH]c(=O)c1C#N
inactive: [1] -0.2% | [2] 2.8% | [3] 2%

C[C@]12CC[C@@H]3c4ccc(O)cc4CC[C@H]3[C@@H]1CCC2=O
inactive: [1] 1.3% | [2] -2.2% | [3] -3.8%

OC12CCCCC1C(c1ccc3c(c1)OCO3)N(Cc1cccc(F)c1)CC2 (stereo unspecified)
inactive: [1] -0.1% | [2] -1.3% | [3] -2.8%

Cc1ccc2c(c1)c(C)cc(=O)n2CCC(=O)O
inactive: [1] 0.8% | [2] -0.2% | [3] 1.1%

CC1(C)c2ccccc2N2CC(=O)N(CC(N)=O)C21C (stereo unspecified)
inactive: [1] 1.5% | [2] -1.4% | [3] -5%

CCn1c(=N)c(C(=O)NC)cc2c(=O)n3cccc(C)c3nc21
inactive: [1] 3.8% | [2] 3.8% | [3] 5.6%

NS(=O)(=O)c1ccc(CCNC(=O)C2CCCN2C(=O)OCc2ccccc2)cc1 (stereo unspecified)
inactive: [1] 3.9% | [2] -0.7% | [3] 1.2%

CCCCCCCC(=O)OCC(O)CO (stereo unspecified)
inactive: [1] -6.1% | [2] -0.1% | [3] -2%

Cc1cnc(C(=O)NCCc2ccc(S(=O)(=O)NC(=O)NC3CCCCC3)cc2)cn1
inactive: [1] 0.7% | [2] -0.2% | [3] -0.1%

CCCC(=O)O[C@]1(C(=O)CO)CC[C@H]2[C@@H]3CCC4=CC(=O)CC[C@]4(C)[C@H]3[C@@H](O)C[C@@]21C
inactive: [1] 5.1% | [2] 0.1% | [3] -0.6%

CCOC(=O)C1(Cc2cccc(Cl)c2)CCCN(C2CCN(C(C)=O)CC2)C1 (stereo unspecified)
inactive: [1] 9.1% | [2] 0.7% | [3] -5.1%

COC(=O)c1[nH]c(=O)c2ccccc2c1O
inactive: [1] 0.4% | [2] 0.2% | [3] -1.7%

Cc1ccc(N(CC2=NCCN2)c2cccc(O)c2)cc1
inactive: [1] -1.3% and 3.1% and -7.5% | [2] -1.3% and -1.2% and -1.7% | [3] -2.4% and -9.5% and -5.2%

CC(C)N(C(=O)Cc1ccccc1[N+](=O)[O-])C(C)C
inactive: [1] -0.6% | [2] -2% | [3] -1.5%

Cc1ccc(/C=N/NC(=O)C2(C)CC2(Br)Br)cc1 (stereo unspecified)
inactive: [1] 1.3% | [2] -0.4% | [3] -5.6%

CCc1ccc(/C=C2\Oc3cc(OC(=O)N4CCOCC4)ccc3C2=O)cc1
inactive: [1] 0.7% | [2] -0.2% | [3] 0.7%

CC(=O)Nc1nc(CCC(C)C)cc2c1c(=O)oc1ccccc12
inactive: [1] 1.3% | [2] -0.1% | [3] -9.4%

CCc1cccc(OC2OC(CO)C(O)C(O)C2NC(C)=O)c1 (stereo unspecified)
inactive: [1] -0.7% | [2] -0.7% | [3] -4.6%

CC(C)(C)NCC(O)COc1ccccc1C(=O)CCc1ccccc1 (stereo unspecified)
inactive: [1] -5.8% | [2] -2% | [3] -4.9%

Nc1cccc2nc3ccccc3cc12
inactive: [1] 4% | [2] 2.3% | [3] 1.2%

COc1ccccc1/C=C/CN1CCN(Cc2ccc(F)cc2)C(CCO)C1 (stereo unspecified)
inactive: [1] 5.5% | [2] -0.2% | [3] -1.4%

NS(=O)(=O)c1cc2c(cc1C(F)(F)F)NCNS2(=O)=O
inactive: [1] 0.5% | [2] -0.4% | [3] 5.4%

CCCCOc1cc(C(=O)NCCN(CC)CC)c2ccccc2n1
inactive: [1] 8.5% and -0.1% | [2] 1.5% and -0.6% | [3] -1.9% and 2.1%

CCCc1cc(C(N)=S)ccn1
inactive: [1] 1.8% | [2] 1.2% | [3] -7.7%

CC[C@]1(O)CC2CN(CCc3c([nH]c4ccccc34)[C@@](C(=O)OC)(c3cc4c(cc3OC)N(C=O)[C@H]3[C@@](O)(C(=O)OC)[C@H](OC(C)=O)[C@]5(CC)C=CCN6CC[C@]43[C@@H]65)C2)C1 (stereo partly specified)
inactive: [1] 1.5% | [2] 0% | [3] -12.5%

O=C(O)c1cc(-c2ccc3c(c2)OCO3)nc2ccc(Br)cc12
inactive: [1] -1% | [2] 3% | [3] -2.6%

COc1ccc(/C=C2\CCc3ccccc3C2=O)c(OC)c1OC
inactive: [1] 6.4% | [2] 0.8% | [3] 3.9%

CC1(C)Cc2ccccc2C(C(Cc2ccccc2)C(N)=O)=N1 (stereo unspecified)
inactive: [1] 0.5% | [2] 1.1% | [3] -3.2%

CCN(CC)C(=O)N1CCN(C)CC1
inactive: [1] -3.4% | [2] -0.7% | [3] 4.2%

O=C(/C=C/c1ccco1)N1CCN(c2ccccc2)CC1
inactive: [1] -0.6% | [2] -1.8% | [3] -0.6%

Nc1nc(Cl)nc2c1ncn2[C@@H]1O[C@H](CO)[C@@H](O)[C@H]1O
inactive: [1] 3.3% | [2] 0.5% | [3] -6.9%

CN1CCCN(C(c2ccccc2)c2ccc(Cl)cc2)CC1 (stereo unspecified)
inactive: [1] 3.2% | [2] -1.8% | [3] -8.8%

CN(CCCN1CCOCC1)Cc1cn(C)nc1-c1ccccc1F
inactive: [1] 0% | [2] -0.8% | [3] -6.1%
